One experiment concerns Staphylococcus aureus. In words: Antibacterial activity against Staphylococcus aureus MRSA ATCC 43300 (CO-ADD:GP_020); MIC in CAMBH media using NBS plates, by Resazurin F(560/590). Format: functional. The conditions noted are these: Concentration 20 uM, ASSAY_TEST Inhibition of Bacterial Growth, detection method Resazurin, Fluorescence (ex560/em590), MEDIA CAMHB, plate type 384well, CORNING #3640, time 18 hr. Background: Resazurin is reduced to fluorescent resorufin, in cell work by metabolically active cells.

The next experiment concerns Acinetobacter baumannii. In words: Antibacterial activity against Acinetobacter baumannii ATCC 19606 (CO-ADD:GN_034); MIC in CAMBH media using NBS plates, by Resazurin F(560/590). The experiment is classed as functional. The conditions noted are these: Concentration 20 uM, ASSAY_TEST Inhibition of Bacterial Growth, detection method Resazurin, Fluorescence (ex560/em590), MEDIA CAMHB, plate type 384well, CORNING #3640, time 18 hr.

In a further experiment the test system is Escherichia coli. Briefly: Antibacterial activity against Escherichia coli ATCC 25922 (CO-ADD:GN_001); MIC in CAMBH media using NBS plates, by Resazurin F(560/590). The experiment is classed as functional. The conditions noted are these: Concentration 20 uM, ASSAY_TEST Inhibition of Bacterial Growth, detection method Resazurin, Fluorescence (ex560/em590), MEDIA CAMHB, plate type 384well, CORNING #3640, time 18 hr.

Another experiment has as its system Klebsiella pneumoniae. The following applies: Concentration 20 uM; ASSAY_TEST Inhibition of Bacterial Growth; detection method Absorption (OD600); MEDIA CAMHB; plate type 384well; NBS; CORNING #3640; time 18 hr.
The test system of a further experiment is Candida albicans. The following applies: 20 µM.
The test system of a further experiment is Cryptococcus neoformans. The conditions noted are these: Concentration 20 uM; ASSAY_TEST Inhibition of Fungal Growth; detection method Resazurin; Absorption (OD600-OD570); plate type 384well; NBS; CORNING #3640.

The structures appear in SMILES notation. For part of these data: Potency and affinity values are given separately.

A word on the Inhibition: it is the drop in the measured response relative to a control, in per cent. Turning to `Nc1c(Cl)ncnc1NCCO`, the Inhibition in the experiment with Staphylococcus aureus was -0.51%; with Acinetobacter baumannii, -7.14%; in the experiment with Escherichia coli it was 3.3%; in the experiment on Klebsiella pneumoniae, 8.13%; in the experiment with Candida albicans it was 2.14%; in the experiment with Cryptococcus neoformans, -0.36%.

As for `O=[N+]([O-])c1c(N2CCN(CCO)CC2)nc2ccccn12`, the Inhibition with Staphylococcus aureus was 9.01%; in the experiment on Acinetobacter baumannii, -8.14%; with Escherichia coli, 6.29%; in the experiment with Klebsiella pneumoniae, 3.38%; in the experiment on Candida albicans, -0.65%; in the experiment with Cryptococcus neoformans it was -4.29%.

On to `NC(=S)N/N=C/c1cc(-c2cccc(N)c2)ccn1`, for which the Inhibition is -5.52% in the experiment on Staphylococcus aureus; 27.53% in the experiment with Acinetobacter baumannii; 11.56% in the experiment with Escherichia coli; 45.35% with Klebsiella pneumoniae; 1.87% in the experiment on Candida albicans; -12.06% in the experiment with Cryptococcus neoformans.

`CC(=O)Nc1nc(C)c(CCCOc2ccc([N+](=O)[O-])cc2)c(O)n1`: the Inhibition was 4.87% in the experiment on Staphylococcus aureus; 9.03% in the experiment on Acinetobacter baumannii; 5.24% in the experiment with Escherichia coli; 2.35% in the experiment on Klebsiella pneumoniae; 3.22% in the experiment on Candida albicans; -1.34% in the experiment with Cryptococcus neoformans.

On to `Cc1nc2ccccc2nc1NS(=O)(=O)c1ccc(N)cc1`, for which the Inhibition was -35.57% in the experiment with Staphylococcus aureus; -9.78% with Acinetobacter baumannii; -4.56% with Escherichia coli; 7.2% in the experiment on Klebsiella pneumoniae; 4.92% with Candida albicans; -5.27% in the experiment on Cryptococcus neoformans.

As to `CCCCCc1cccnc1`, the Inhibition in the experiment on Staphylococcus aureus is 1.69%; with Acinetobacter baumannii it was -4.62%; with Escherichia coli, 11.47%; in the experiment with Klebsiella pneumoniae, 10.71%; with Candida albicans, 2.3%; with Cryptococcus neoformans it was -0.18%.

Consider `O=C1OC(Cc2ccccc2)C(c2ccccc2)C1=O` (stereo not given), for which the Inhibition in the experiment on Staphylococcus aureus is 9.75%; in the experiment with Acinetobacter baumannii, 11.9%; in the experiment on Escherichia coli, 6.23%; in the experiment with Klebsiella pneumoniae, 14.26%; in the experiment on Candida albicans, 6.87%; with Cryptococcus neoformans, -15.19%.

For `CCOC(=O)C(Cc1ccc(O)cc1)Nc1nc2ccccc2o1` (stereo not given), the Inhibition was 27.08% in the experiment with Staphylococcus aureus; -2.1% in the experiment with Acinetobacter baumannii; 6.27% in the experiment with Escherichia coli; 19.95% in the experiment with Klebsiella pneumoniae; 10.7% in the experiment with Candida albicans; 8.22% with Cryptococcus neoformans.

For the compound `CCC(C)(C)c1ccc(Oc2cccc(C(=O)O)c2)cc1`, the Inhibition with Staphylococcus aureus was -8.99%; in the experiment with Acinetobacter baumannii, 14.6%; in the experiment on Escherichia coli, -8.34%; with Klebsiella pneumoniae, 17.33%; in the experiment on Candida albicans, 8.87%; in the experiment on Cryptococcus neoformans it was -6.24%.

Consider `CCCCNc1cc(Cl)nc(N)n1`, for which the Inhibition in the experiment on Staphylococcus aureus is 19.23%; in the experiment with Acinetobacter baumannii, -9.43%; in the experiment with Escherichia coli it was 4.85%; in the experiment on Klebsiella pneumoniae it was 9.91%; with Candida albicans, 0.7%; with Cryptococcus neoformans it was -8.27%.

On to `CCOCc1cc(O)nc(SC)n1`, for which the Inhibition in the experiment with Staphylococcus aureus was 12.32%; with Acinetobacter baumannii, -13.24%; with Escherichia coli it was 14.73%; with Klebsiella pneumoniae, 11.3%; with Candida albicans, -0.55%; with Cryptococcus neoformans, -4.91%.

Take `Cc1nc(O)c(Cc2ccccc2O)c(-c2ccccc2)n1`: the Inhibition was 22.69% with Staphylococcus aureus; -8.89% in the experiment with Acinetobacter baumannii; 10.21% in the experiment on Escherichia coli; 16.82% with Klebsiella pneumoniae; 2.26% in the experiment with Candida albicans; 5.06% in the experiment on Cryptococcus neoformans.

Regarding `COc1ccc(Nc2cc(C)nc(N)n2)cc1`, the Inhibition in the experiment with Staphylococcus aureus was -7.83%; with Acinetobacter baumannii, -5.29%; in the experiment on Escherichia coli, -4.32%; in the experiment with Klebsiella pneumoniae, 2.7%; with Candida albicans it was 1.31%; with Cryptococcus neoformans it was -3.23%.

`Nc1nc(N)nc(C2C=CCCC2)n1` (stereo not given): the Inhibition in the experiment on Staphylococcus aureus is 1.35%; in the experiment with Acinetobacter baumannii, -5.4%; with Escherichia coli, 16.17%; with Klebsiella pneumoniae, 16.96%; with Candida albicans, 0.09%; in the experiment with Cryptococcus neoformans, -8.05%.

Regarding `C(=C\CSc1ccccn1)/CSc1ccccn1`, the Inhibition in the experiment on Staphylococcus aureus is 10.81%; in the experiment on Acinetobacter baumannii it was -13.92%; with Escherichia coli, 9.4%; with Klebsiella pneumoniae, 8.71%; in the experiment on Candida albicans it was 2.49%; with Cryptococcus neoformans, -12.06%.

As to `CC(=O)O[C@H]1CC[C@@]2(C)[C@@H](CC[C@@H]3[C@@H]2CC(=O)[C@@]2(C)[C@H]3C[C@@H]3CC(C)=CC(=O)[C@@H]32)C1`, the Inhibition was 25.43% with Staphylococcus aureus; -5.19% in the experiment with Acinetobacter baumannii; 14.73% with Escherichia coli; 18.64% with Klebsiella pneumoniae; 2.5% in the experiment on Candida albicans; -9.27% in the experiment on Cryptococcus neoformans.

With `NC1=NC(Nc2ccccc2)=NC(c2ccccc2)N1` (stereo not given), the Inhibition with Staphylococcus aureus was 10.62%; in the experiment with Acinetobacter baumannii, 4%; with Escherichia coli, 5.99%; in the experiment with Klebsiella pneumoniae, 5.54%; with Candida albicans it was 6.21%; with Cryptococcus neoformans, -14.92%.

Consider `CCNC(=O)Oc1cccnc1O`, for which the Inhibition in the experiment with Staphylococcus aureus was 2.22%; with Acinetobacter baumannii, -10.2%; in the experiment with Escherichia coli, 11.39%; in the experiment on Klebsiella pneumoniae, 5.97%; in the experiment with Candida albicans it was 1.04%; in the experiment on Cryptococcus neoformans, -16.02%.

Take `COc1cc2c(c(OC)c1O)C(=O)CO2`: the Inhibition with Staphylococcus aureus was -11.73%; in the experiment with Acinetobacter baumannii, -8.29%; with Escherichia coli it was -0.75%; with Klebsiella pneumoniae, 1.47%; in the experiment on Candida albicans, 3.59%; in the experiment with Cryptococcus neoformans it was -3.51%.

Consider `CC1=CC2C(C(O)CC3(C)C2CC(C)C32OCOC23COCO3)C2(C)C/C(=C/O)C(=O)C=C12` (stereo not given), for which the Inhibition is 18.36% in the experiment on Staphylococcus aureus; -11.09% with Acinetobacter baumannii; 9.35% with Escherichia coli; 4.64% in the experiment on Klebsiella pneumoniae; 15.1% in the experiment with Candida albicans; -16.69% with Cryptococcus neoformans.

Take `Cn1c(=O)c2nc(CNc3ccc(C(=O)O)cc3)[nH]c2n(C)c1=O`: the Inhibition was -13.67% in the experiment on Staphylococcus aureus; 2.67% with Acinetobacter baumannii; -18.91% in the experiment with Escherichia coli; 4.5% with Klebsiella pneumoniae; 2.41% with Candida albicans; 17.72% with Cryptococcus neoformans.

For `Nc1ccc(C(=O)c2cccs2)cn1`, the Inhibition in the experiment with Staphylococcus aureus is 33.76%; with Acinetobacter baumannii it was 0%; with Escherichia coli, 26.4%; in the experiment on Klebsiella pneumoniae, 9.25%; with Candida albicans it was 8.82%; in the experiment on Cryptococcus neoformans, -0.14%.

In the case of `COc1cccc(NC(S)=Nc2ccc(O)cc2)c1`, the Inhibition is -0.11% with Staphylococcus aureus; -11.24% in the experiment with Acinetobacter baumannii; 8.79% in the experiment on Escherichia coli; 5.3% in the experiment on Klebsiella pneumoniae; 8.24% in the experiment on Candida albicans; -9.84% in the experiment with Cryptococcus neoformans.

As for `CCNc1nc(Cl)nc(-c2cn(-c3ccccc3)c3ccccc23)n1`, the Inhibition with Staphylococcus aureus is 17.23%; in the experiment on Acinetobacter baumannii, 12.81%; in the experiment with Escherichia coli it was 4.37%; in the experiment with Klebsiella pneumoniae, 13.6%; with Candida albicans, 0.17%; in the experiment on Cryptococcus neoformans it was -5.12%.

For `Cc1nc(Nc2ccc(F)cc2)nc(Nc2ccc(F)cc2)c1[N+](=O)[O-]`, the Inhibition with Staphylococcus aureus is 16.01%; in the experiment with Acinetobacter baumannii it was 5.04%; with Escherichia coli it was 5.3%; in the experiment with Klebsiella pneumoniae, 11.05%; in the experiment with Candida albicans, -2.79%; in the experiment with Cryptococcus neoformans, 0.25%.

(Values after ChEMBL document CHEMBL4296182, “CO-ADD screening of NIH NCI Diversity Set V”.)
